{
  "source": "PubChem BioAssay (NCATS)",
  "note": "Results filed as inconclusive are left out. Activity calls are given as the source filed them. Calls follow the shape of the dose curve; as a rule, active = well fitted activation curve with a large enough effect in the main read-out, with a control signal flat (not every such curve was filed as active); inconclusive = small, poorly fitted or top-dose-only effect, or effect the other way, or a change in a side signal; inactive = flat fitted curve, though single readings scatter.",
  "data": [
    {"target": "3',5'-cyclic-AMP phosphodiesterase 4B (Homo sapiens) (UniProt Q07343)", "sequence (Q07343 whole entry, looked up)": "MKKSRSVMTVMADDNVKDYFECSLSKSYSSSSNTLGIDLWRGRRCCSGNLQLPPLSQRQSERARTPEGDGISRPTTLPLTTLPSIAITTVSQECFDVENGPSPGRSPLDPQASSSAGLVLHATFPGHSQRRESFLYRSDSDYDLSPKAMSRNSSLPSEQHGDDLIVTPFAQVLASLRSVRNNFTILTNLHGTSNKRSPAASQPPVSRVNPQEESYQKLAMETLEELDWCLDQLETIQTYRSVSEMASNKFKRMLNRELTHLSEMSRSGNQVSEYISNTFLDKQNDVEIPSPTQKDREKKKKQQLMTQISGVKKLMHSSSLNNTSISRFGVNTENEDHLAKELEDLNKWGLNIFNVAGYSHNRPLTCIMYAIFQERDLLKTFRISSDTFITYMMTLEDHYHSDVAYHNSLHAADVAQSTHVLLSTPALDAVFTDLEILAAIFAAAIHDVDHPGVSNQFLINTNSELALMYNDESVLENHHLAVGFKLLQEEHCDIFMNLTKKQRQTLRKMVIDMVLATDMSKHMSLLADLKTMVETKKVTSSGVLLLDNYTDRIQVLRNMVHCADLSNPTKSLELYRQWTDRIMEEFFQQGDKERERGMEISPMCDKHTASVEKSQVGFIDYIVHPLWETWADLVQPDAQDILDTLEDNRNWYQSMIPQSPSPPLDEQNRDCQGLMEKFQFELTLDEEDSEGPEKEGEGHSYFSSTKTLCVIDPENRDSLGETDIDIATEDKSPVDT", "test": "qHTS Assay for Inhibitors of PDE-IV (AID 607); also: % of control where 0% means no effect", "conditions": "HEK293 ACTOne CNG channel cells, membrane potential fluorescence; series mostly up to 22.9 µM; activation (PDE inhibition): at the top concentration", "source_text": "NIH Chemical Genomics Center [NCGC]\nNIH Molecular Libraries Screening Centers Network [MLSCN]\nThe cyclic nucleotide phosphodiesterases (PDEs) are proteins that catalyze hydrolysis of 3', 5'-cyclic nucleotides, such as cyclic adenosine monophosphate (cAMP) and cyclic guanosine monophosphate (cGMP), to their corresponding 5'-nucleotide monophosphates. These enzymes play an important role in controlling cellular concentrations of cyclic nucleotides and have a central role in a variety of intracellular signaling events. cAMP PDEs are emerging as a promising class of drug targets in asthma and cardiovascular disease therapeutic areas.\nThere are no commercially available cell-based screening assays for PDE inhibitors: currently biochemical assays are done using pure substrates (cAMP or cGMP) and purified recombinant PDE enzymes. As with other biochemical screens on intracellular targets, false positives and false negatives may result from issues involving cell membrane permeability, cellular metabolism, and the like.\nHere we report the development of a cell-based screening assay for cAMP phosphodiesterase (PDE) inhibitors. The assay is based on the BD ACTOne# technology (BD Biosciences) which utilizes a modified cyclic nucleotide-gated channel (CNG) to monitor intracellular cAMP changes in live cells. The CNG channel is localized on the plasma membrane, and opens when the intracellular cAMP level increases, resulting in ion flux and cell membrane depolarization. The influx of cations through the CNG channel can be quantified using membrane potential (MP) dyes. We modified the BD ACTOne technology to allow the detection of PDE inhibitors, and performed an inhibitor screen for PDE-IV, which is expressed endogenously in HEK293 cells. We optimized this assay in homogeneous 1536-well plate assay format for high throughput screening.\nNCGC Assay Protocol Summary:\nThe medium contained 10% FBS (Invitrogen), 2 mM L-glutamine, and 250 ug/ml G418 (Cellgro) and 1 ug/ml puromycin (Clontech). ACTOneTM parental cells (BD Biosciences) were maintained in the same medium without puromycin.\nThe activity of the CNG channel was measured by BD ACTOneTM membrane potential dye kit (BD Biosciences). Forskolin, a positive control for cAMP activation and RO 20-1724, a PDE inhibitor, were both purchased from Sigma and solublized in DMSO.\nSequence,Parameter,Value,Description\n1,Reagent,3 uL,1000 cells/well 1536 TC treated Black plate\n3,Compound,0.5 uL,Kalypsys dispense RO 20-1724 100 uM final [A]\n4,Reagent,3 uL,BD membrane potential dye\n6,Compound,23 nL,Final concentration was 0.7nM to 22.9uM\n8,Detector,EX 535 / EM 590 [B],Envision\nFootnotes: [A] The stock 2 mM RO 20-1724 PDE inhibitor was made in 10 % DMSO. Parental cell line received 10 uM forskolin + 100 uM RO. [B] Envsion settings: Bottom Excitation 535/20 nm top emission 590/20, gain of 150 and 5 flashes per well.\nKeywords: PDE, PDE-IV, cytotoxicity, flourescence, MLSMR, MLSCN, NIH Roadmap, qHTS, NCGC", "values": [
      {"smiles": "Clc1ccccc1-c1nc(-c2ccncc2)no1", "activation (PDE inhibition)": "-4.91% (inactive)"},
      {"smiles": "CC(C)Cc1ccc([C@H](C)C(=O)O)cc1", "outcome": "inactive"},
      {"smiles": "Cc1cc(NC(=O)Nc2ccc3c(ccn3C)c2)sn1", "outcome": "inactive"},
      {"smiles": "O=Nc1ccc2oc(=O)ccc2c1", "activation (PDE inhibition)": "6.91% (inactive)"},
      {"smiles": "COC1=C(OC)C(=O)c2ccccc2C1=O", "activation (PDE inhibition)": "22.2% (inactive)"},
      {"smiles": "Clc1ccc(N2CCN(Cc3c[nH]c4ncccc34)CC2)cc1", "outcome": "inactive"},
      {"smiles": "CCCCN1CCC(n2c(=O)[nH]c3ccccc32)CC1", "activation (PDE inhibition)": "0.398% (inactive)"},
      {"smiles": "Cn1c(=O)c2[nH]c(-c3ccccc3)nc2n(C)c1=O", "activation (PDE inhibition)": "15.7% (inactive)"},
      {"smiles": "CN(C)C(N)=NCCC[C@H](N)C(=O)O", "activation (PDE inhibition)": "-1.4% (inactive)"},
      {"smiles": "CC(C)(C=O)Cc1cc(C(C)(C)C)c(O)c(C(C)(C)C)c1", "activation (PDE inhibition)": "17.8% (inactive)"},
      {"smiles": "O=c1[nH]c2cc(Cl)c(Cl)cc2[nH]c1=O", "activation (PDE inhibition)": "1.91% (inactive)"},
      {"smiles": "CC1(C)CCC=[N+]1[O-]", "activation (PDE inhibition)": "-2.15% (inactive)"},
      {"smiles": "O=C(O)c1cc(=O)c2ccccc2[nH]1", "activation (PDE inhibition)": "-7.82% (inactive)"},
      {"smiles": "NCCSSCCN", "outcome": "inactive"},
      {"smiles": "NO", "activation (PDE inhibition)": "-15.8% (inactive)"},
      {"smiles": "N#C/C(=C\\c1ccc(O)c(O)c1)C(=O)c1ccc(O)c(O)c1", "activation (PDE inhibition)": "-17.2% (inactive)"},
      {"smiles": "Cc1c(Nc2ncccc2C(=O)O)cccc1C(F)(F)F", "activation (PDE inhibition)": "13.1% (inactive)"},
      {"smiles": "N#C/C(=C\\c1ccc(O)c(O)c1)C(=O)NCc1ccccc1", "outcome": "inactive"},
      {"smiles": "Nc1ccc(O)c(C(=O)O)c1", "activation (PDE inhibition)": "8.08% (inactive)"},
      {"smiles": "NC[C@@H]1O[C@H](C23CC4CC(CC(C4)C2)C3)Cc2c1ccc(O)c2O", "outcome": "inactive"},
      {"smiles": "COc1ccccc1CNCCCCCCNCCCCCCCCNCCCCCCNCc1ccccc1OC", "activation (PDE inhibition)": "-3.42% (inactive)"},
      {"smiles": "O=C(O)CC[C@@H](C(=O)O)N1C(=O)c2ccccc2C1=O", "outcome": "inactive"},
      {"smiles": "N[C@H](CCCP(=O)(O)O)C(=O)O", "outcome": "inactive"},
      {"smiles": "CN1CCc2cc(NC(=O)Nc3cccnc3)ccc21", "activation (PDE inhibition)": "-8.01% (inactive)"},
      {"smiles": "CCCCCCCC/C=C\\CCCCCCCC(=O)NCCO", "activation (PDE inhibition)": "-7.96% (inactive)"},
      {"smiles": "O=c1[nH]c2cc(C(F)(F)F)ccc2n1-c1cc(C(F)(F)F)ccc1O", "activation (PDE inhibition)": "-19.9% (inactive)"},
      {"smiles": "NCCCCC(=O)O", "activation (PDE inhibition)": "-6.01% (inactive)"},
      {"smiles": "N=C(N)SCCc1ccc(CCSC(=N)N)cc1", "activation (PDE inhibition)": "0.767% (inactive)"},
      {"smiles": "O=C(O)Cc1ccc(-c2ccccc2)cc1", "activation (PDE inhibition)": "23.1% (inactive)"},
      {"smiles": "NC(N)=NC(=O)c1nc(Cl)c(N2CCCCCC2)nc1N", "activation (PDE inhibition)": "17% (inactive)"},
      {"smiles": "O=C(O)c1cc(=O)c2c(Cl)cc(Cl)cc2[nH]1", "outcome": "inactive"},
      {"smiles": "CN(C)c1nc(N)c(C(=O)N=C(N)N)nc1Cl", "activation (PDE inhibition)": "-11.9% (inactive)"},
      {"smiles": "O=C(c1cc(O)c(O)c([N+](=O)[O-])c1)c1ccccc1F", "activation (PDE inhibition)": "17.8% (inactive)"},
      {"smiles": "CC(=O)SCC[N+](C)(C)C", "activation (PDE inhibition)": "-7.75% (inactive)"},
      {"smiles": "Cc1nc2sccn2c(=O)c1CCN1CCC(=C(c2ccccc2)c2ccc(F)cc2)CC1", "activation (PDE inhibition)": "-24% (inactive)"},
      {"smiles": "COc1ccccc1N1CCN(CCCCNS(=O)(=O)c2cccc3c(N(C)C)cccc23)CC1", "activation (PDE inhibition)": "17.9% (inactive)"},
      {"smiles": "COC(=O)c1c(C)[nH]c(C)c1C(=O)c1ccccc1Cc1ccccc1", "outcome": "inactive"},
      {"smiles": "C[N+]1(C)CCC(OC(=O)C(c2ccccc2)c2ccccc2)CC1", "outcome": "inactive"},
      {"smiles": "Cc1c(N)c(=O)n(-c2ccccc2)n1C", "activation (PDE inhibition)": "0.048% (inactive)"},
      {"smiles": "CN1CCc2ccccc2Cc2[nH]c3ccccc3c2CC1", "activation (PDE inhibition)": "12.7% (inactive)"}
    ]}
  ]
}
